# Experimental data as given in PubChem BioAssay (NCI).
# This is part of a sample that, as a whole, favours compounds with a hit. Of some 83,000 tested, about 20% had one in any assay.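 Treatment: one concentration, 48 hours, 96-well format. Scoring: percent growth, with anything below 10 considered active.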 Active and inactive are the calls of the source.
# System: A549/ATCC NSCLC
# Assay: NCI-60 one-dose screen, 48 h (100 = growth as untreated, 0 = no growth, -100 = all killed)
# Conditions: 10 µM unless noted
# Experimental: Growth inhibition of the A549/ATCC human Non-Small Cell Lung tumor cell line is measured as a screen for anti-cancer activity. Cells are grown in 96 well plates and exposed to the test compound for 48 hours. Compounds are tested at a single concentration, which is 10^-5 M for most compounds. The reported endpoint is percent growth (GI% or GIPRCNT), where numbers from 0 - 100% represent growth inhibition, and numbers from -100% - 0 represent cell death. For example, a value of 40 represents 60% growth inhibition. A value of 0 means no net growth occurred over the course of the experiment. A value of -40 indicates 40% of cells at the beginning of the experiment died by the end of the experiment. A value of -100 means all cells are dead at the end of the experiment.
# NCI-60 Human Tumor Cell Lines Screen was performed using the standard one-dose NCI protocol, which is described in more detail at https://dtp.cancer.gov/discovery_development/nci-60/default.htm.
# Compounds with GIPRCNT values below 10 were considered active. Activity score was based on GIPRCNT using the following formula: […]
# Score is 0 for GIPRCNT values of 100 or above, 50 for GIPRCNT values of 0, and 100 for GIPRCNT values of -100.
row,SMILES,growth
1,CCOC(=O)c1csc(NC(=O)CSc2nc3sc4c(c3c(=O)n2-c2ccc(Cl)cc2)CCCC4)n1,98.6% (inactive)
2,CCOC(=O)c1c(Nc2ccccc2)nn2c(N)c(C#N)c(-c3ccccc3)nc12,97% (inactive)
3,O=C1[C@H]2Cc3c([nH]c4ccccc34)[C@@H](c3ccc(Br)cc3)N2C(=O)CN1C1CCN(Cc2ccccc2)CC1,20.7% (inactive)
4,N#Cc1nc(-c2ccccc2)oc1S(N)(=O)=O,101% (inactive)
5,O=c1[nH]c2ccccc2cc1CSc1ccccc1Nc1nccc(-c2ccc(C(F)(F)F)cc2)n1,57.6% (inactive)
6,CCOC(=O)c1c(Nc2ccccc2)nn2c(N)c(C#N)c(-c3ccc(F)cc3)nc12,96.1% (inactive)
7,Clc1ccc2c(NCCCN3CCOCC3)c3oc4ccc(Cl)cc4c3nc2c1,53.9% (inactive)
8,CC(=O)Nc1cc(F)cc(-c2ccc3[nH]cc(-c4ccccc4)c3n2)c1,20.1% (inactive)
9,O=C1Nc2ccccc2Oc2ccc(S(=O)(=O)CC3CO3)cc21 (stereo not given),77.2% (inactive)
10,Clc1ccc(-c2cn3cc(Cc4ccc(Cl)c(Cl)c4)sc3n2)cc1,61.3% (inactive)
11,C#C[C@]1(O)CC[C@H]2[C@@H]3CC=C4c5sc(Nc6ccc(Cl)cn6)nc5CC[C@]4(C)[C@H]3CC[C@@]21C,50.3% (inactive)
12,COC(=O)C(Cc1ccccc1)NS(=O)(=O)/N=C1\NC(=O)NC1=C(Cl)Cl (stereo not given),105% (inactive)
13,NS(=O)(=O)c1cccc(Nc2nc(SCC(=O)c3ccc(Cl)cc3)nc3ccccc23)c1,79.5% (inactive)
14,COc1cc(OC)c(S(=O)(=O)NNC(=O)c2ccncc2)cc1C(=O)/C=C/c1ccc(C)cc1,93.4% (inactive)
15,C#Cc1nc(C2=C(C)C(=O)/C(=N/OC(C)=O)C2)cs1,96.3% (inactive)
16,Clc1ccc2oc3c(OCCCn4ccnc4)c4ccccc4nc3c2c1,62% (inactive)
17,CCOC(=O)c1sc(NCC(=O)Nc2cccc([N+](=O)[O-])c2)c(C(=O)OCC)c1C,-38.1% (active)
18,COc1ccc(C(=O)/C=C/c2ccc(OCc3ccc(C)cc3)c(OC)c2)cc1OC,63.3% (inactive)
19,CO/N=C1\CCc2c(sc(NC(=O)c3cccc(C(F)(F)F)c3)c2C(N)=O)C1,-9.56% (active)
20,CCN1C(=S)N(CC)C2C1N=C(SC)N2/N=C/C=C/c1ccccc1[N+](=O)[O-] (stereo not given),92.8% (inactive)

row,SMILES,growth
1,CC1=C(C)C(=O)C(Nc2cccc(C(F)(F)F)c2)=C(Cl)C1=O,96.8% (inactive)
2,Cc1ccccc1NC(=O)/C=C/c1ccc(OCCOc2ccc3c(C)cc(=O)oc3c2)cc1,95.7% (inactive)
3,COc1ccc(Cc2nn(CC(=O)N/N=C/c3ccc(Cl)cc3)c(=O)c3c(C)noc23)cc1,46% (inactive)
4,COc1ccc(C(=O)/C=C/c2ccc(OCc3ccc(Cl)cc3)c(OC)c2)cc1OC,70% (inactive)
5,COc1ccccc1/C=C/C=N/NC1=NC2C(S1)N(C)C(=O)N2C (stereo not given),48.3% (inactive)
6,C#Cc1nc(C2=C(C)C(O)CC2)cs1 (stereo not given),100% (inactive)
7,C=CCn1c(SCC(=O)c2ccc(Br)cc2)nnc1-c1c[nH]c2ccccc12,103% (inactive)
8,CN(C)CCCNc1c2ccccc2nc2c1oc1ccc(Cl)cc12,27.5% (inactive)
9,COc1cc(-c2nc3ccc(-c4nnc(SCC(=O)Nc5ccc(C(=O)/C=C/c6ccc(Cl)cc6)cc5)o4)cc3[nH]2)cc(OC)c1OC,101% (inactive)
10,CS(=O)(=O)c1ccc(-c2nc3ccccn3c2/C=N/Nc2nc(-c3ccc(Br)cc3)cs2)cc1,109% (inactive)
11,COc1ccc(NC2=C(Cl)C(=O)C(C)=C(C)C2=O)cc1OC,87.2% (inactive)
12,OC1CCN(CCCOc2c3ccccc3nc3c2oc2ccc(Cl)cc23)CC1,1.98% (active)
13,Cc1ccc(C(=O)Nc2cccc(C(F)(F)F)c2)cc1Nc1nc(-c2cnccn2)nc2c1cnn2C,70.8% (inactive)
14,CN(C)c1ccc(/C=c2\sc3nc4ccccc4n3c2=O)cc1,117% (inactive)
15,Clc1ccc2c(NCCCn3ccnc3)c3oc4ccc(Cl)cc4c3nc2c1,89.2% (inactive)
16,COC(=O)C(C)NS(=O)(=O)/N=C1\NC(=O)NC1=C(Cl)Cl (stereo not given),105% (inactive)
17,Fc1ccc(-c2cc3nc(C(Cl)Cl)nc(-c4ccc(Cl)cc4)n3n2)cc1,-58.2% (active)
18,N#Cc1ccc(/C=N/NC(=O)c2[nH]c3ccc(Br)cc3c2-c2ccccc2)s1,22.4% (inactive)
19,C[C@@H](Nc1c(C#N)cnc2ccc(-c3cnc(N)nc3)cc12)c1ccccc1,15.8% (inactive)
20,CCC/C=C/C=C/C(=O)N[C@@H](Cc1cc(F)cc(F)c1)C(=O)N[C@@H]1C(=O)N2CCC[C@H]2C(=O)N2CCCC[C@H]2C(=O)N[C@@H](C)C(=O)N2C[C@H](C)C[C@H]2C(=O)O[C@H]1C,31.8% (inactive)
